Among the data in PubChem BioAssay (EPA / NIEHS) are outcome and AC50 values, retold here.

Calls of active or inactive are those of the source. Rule for the calls: active = hit-call score of the fitted dose curve at least 0.9, where 1 is the maximum; inactive = score below 0.9.

Assay [1] can be described thus: ATG_CRE_CIS: Attagene CIS-FACTORIAL HepG2 Assay for human cAMP Responsive Element (CRE) binding protein 3 (AID 2282926). The following applies: HepG2 CRE cis-reporter, Attagene multiplexed mRNA; actives raise or lower the signal. The procedure, abridged:
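Transfected HepG2 were treated for 24 hours, then RNA was extracted and reporter cDNA amplified with sequence-specific primers. Labelled fragments were separated by capillary electrophoresis, and the CRE signal was fitted bidirectionally with DMSO as baseline.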

For assay [2], the target named is CCAAT/enhancer-binding protein beta (Homo sapiens) (UniProt P17676). In words: ATG_C_EBP_CIS: Attagene CIS-FACTORIAL HepG2 Assay for human CCAAT/Enhancer Binding Protein (C/EBP) beta (AID 2282927). The following applies: HepG2 Attagene cis-factorial transcription factor reporter; actives raise or lower the signal. In short, it runs like this:
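Transiently transfected HepG2 (MRTU library, endogenous TF-driven promoters); 24 h dosing; total RNA → oligo(dT) RT → PCR → 6-FAM primer extension → HpaI digest → CE; fit bidirectionally vs DMSO.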

Assay [3] is described as follows: ATG_CMV_CIS: Attagene CIS-FACTORIAL HepG2 Assay for human CMV (Internal Marker) (AID 2282928).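 Note: endpoint acts as a background internal control marker rather than a target.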 The conditions noted are these: HepG2 CMV promoter reporter, transcription factor profiling; actives raise or lower the signal. The procedure, abridged: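 Cell system: HepG2, transiently transfected multiple reporter units under cis promoters. Exposure: 24 h. Detection: RT-PCR, FAM labeling, HpaI digestion, capillary electrophoresis. Analysis: bidirectional, DMSO baseline.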

The nature of assay [4]: ATG_DR4_LXR_CIS: Attagene CIS-FACTORIAL HepG2 Assay for human Liver X Receptor (LXR), DR4 submotif (AID 2282929). The following applies: HepG2 Attagene DR4 cis-reporter, mRNA transcription; actives raise or lower the signal. In short, it runs like this:
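HepG2 cells were transiently transfected with multiple cis-regulated reporter units and dosed for 24 hours. The DR4 reporter mRNA was quantified by RT-PCR, 6-FAM labelling and capillary electrophoresis. Bidirectional fits used DMSO as baseline.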

The target of assay [5] is Aryl hydrocarbon receptor (Homo sapiens) (UniProt P35869). In words: ATG_Ahr_CIS: Attagene CIS-FACTORIAL HepG2 Assay for human Aryl Hydrocarbon Receptor (Ahr) (AID 2282930). The conditions noted are these: HepG2 AhR cis-factorial reporter transcription; actives raise or lower the signal. The procedure, abridged: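 Read-out: reporter mRNA quantified by RT-PCR with fluorescent primer extension and capillary electrophoresis. Human HepG2 liver cells carried transfected cis-promoter reporter units and were exposed to chemical for 24 h; gain or loss fitted relative to DMSO.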

Assay [6] in a line: ATG_AP_1_CIS: Attagene CIS-FACTORIAL HepG2 Assay for human Activator Protein 1 (AP-1) (AID 2282931). The following applies: HepG2 Attagene cis-factorial AP-1 reporter mRNA; actives raise or lower the signal. The procedure, abridged:
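HepG2 cells transiently transfected with cis-element-driven reporter transcription units, dosed for 24 hours. Reporter mRNA measured by RT-PCR, 6-FAM labelling, HpaI digestion and capillary electrophoresis. Bidirectional fitting against DMSO baseline.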

The nature of assay [7]: ATG_AP_2_CIS: Attagene CIS-FACTORIAL HepG2 Assay for human Activator Protein 2 (AP-2) (AID 2282932). The conditions noted are these: HepG2 AP-2 cis-reporter, Attagene transcription factor profiling; actives raise or lower the signal. The procedure, abridged:
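Multiplexed mRNA reporter assay in HepG2: cis-regulated units report endogenous factor activity after 24 h treatment. Fluorescence from capillary electrophoresis of RT-PCR products gives the signal, with DMSO as baseline.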

The nature of assay [8]: ATG_BRE_CIS: Attagene CIS-FACTORIAL HepG2 Assay for human Bone Morphogenetic Protein (BMP) Response Element (BRE) (AID 2282933). The following applies: HepG2 BMP response element reporter, Attagene transcription factor profiling; actives raise or lower the signal. The procedure, abridged:
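Transient MRTU transfection of human HepG2 liver cells; 24 h compound treatment; total RNA isolated, reverse-transcribed, PCR-amplified, 6-FAM labelled, HpaI-cut, capillary electrophoresis. DMSO = negative control/baseline, bidirectional fit.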

Assay [9] concerns the target Retinoic acid receptor alpha (Homo sapiens) (UniProt P10276). In words: ATG_DR5_RAR_CIS: Attagene CIS-FACTORIAL HepG2 Assay for human Retinoic Acid Receptor Alpha (RARE), DR5 submotif (AID 2282934).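 For AC50: reporter responds to endogenous RAR alpha beta and gamma in HepG2 not RARA alone.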 The conditions noted are these: HepG2 Attagene cis-factorial RARE DR5 reporter, mRNA; actives raise or lower the signal. In short, it runs like this:
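Read-out: DR5-driven reporter transcript measured by RT-PCR, 6-FAM primer extension, HpaI digest and capillary electrophoresis. Human HepG2 liver cells carry transiently transfected cis-element reporter constructs; dosing lasts 24 h. Gain or loss of signal fitted against DMSO baseline.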

The target in assay [10] is Transcription factor E2F1 (Homo sapiens) (UniProt Q01094). In words: ATG_E2F_CIS: Attagene CIS-FACTORIAL HepG2 Assay for human E2F Transcription Factor 1 (AID 2282935). The following applies: HepG2 Attagene cis-reporter, E2F reporter RNA transcripts; actives raise or lower the signal. The procedure, abridged: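 Measures reporter transcript levels via RT-PCR with capillary electrophoresis detection in HepG2 cells harboring cis-regulated reporter units; 24 h post-dose; bidirectional curve fitting with DMSO as baseline.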
Chain of Transcription factor E2F1 (Homo sapiens) (Q01094 whole entry, looked up): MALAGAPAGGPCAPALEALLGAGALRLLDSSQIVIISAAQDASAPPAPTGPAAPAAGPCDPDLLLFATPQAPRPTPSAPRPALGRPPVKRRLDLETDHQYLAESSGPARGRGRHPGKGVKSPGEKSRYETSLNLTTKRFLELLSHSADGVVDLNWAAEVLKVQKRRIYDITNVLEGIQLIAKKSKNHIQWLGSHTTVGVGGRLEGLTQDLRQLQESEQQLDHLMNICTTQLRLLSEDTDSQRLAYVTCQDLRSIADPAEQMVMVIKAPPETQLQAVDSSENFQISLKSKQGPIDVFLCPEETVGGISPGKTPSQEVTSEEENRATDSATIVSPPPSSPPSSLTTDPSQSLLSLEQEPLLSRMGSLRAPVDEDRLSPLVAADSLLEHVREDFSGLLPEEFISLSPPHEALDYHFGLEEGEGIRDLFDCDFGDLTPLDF

Chain of CCAAT/enhancer-binding protein beta (Homo sapiens) (P17676 whole entry, looked up): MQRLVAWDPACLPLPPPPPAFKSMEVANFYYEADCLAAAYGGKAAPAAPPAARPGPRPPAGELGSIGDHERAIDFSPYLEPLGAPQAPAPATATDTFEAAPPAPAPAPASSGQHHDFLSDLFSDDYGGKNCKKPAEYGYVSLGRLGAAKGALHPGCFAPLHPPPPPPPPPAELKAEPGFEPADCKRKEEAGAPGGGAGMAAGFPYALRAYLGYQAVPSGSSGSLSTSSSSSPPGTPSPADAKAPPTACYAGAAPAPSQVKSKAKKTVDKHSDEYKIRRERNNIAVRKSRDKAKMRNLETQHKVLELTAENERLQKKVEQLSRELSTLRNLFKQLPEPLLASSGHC
Chain of Aryl hydrocarbon receptor (Homo sapiens) (P35869 whole entry, looked up): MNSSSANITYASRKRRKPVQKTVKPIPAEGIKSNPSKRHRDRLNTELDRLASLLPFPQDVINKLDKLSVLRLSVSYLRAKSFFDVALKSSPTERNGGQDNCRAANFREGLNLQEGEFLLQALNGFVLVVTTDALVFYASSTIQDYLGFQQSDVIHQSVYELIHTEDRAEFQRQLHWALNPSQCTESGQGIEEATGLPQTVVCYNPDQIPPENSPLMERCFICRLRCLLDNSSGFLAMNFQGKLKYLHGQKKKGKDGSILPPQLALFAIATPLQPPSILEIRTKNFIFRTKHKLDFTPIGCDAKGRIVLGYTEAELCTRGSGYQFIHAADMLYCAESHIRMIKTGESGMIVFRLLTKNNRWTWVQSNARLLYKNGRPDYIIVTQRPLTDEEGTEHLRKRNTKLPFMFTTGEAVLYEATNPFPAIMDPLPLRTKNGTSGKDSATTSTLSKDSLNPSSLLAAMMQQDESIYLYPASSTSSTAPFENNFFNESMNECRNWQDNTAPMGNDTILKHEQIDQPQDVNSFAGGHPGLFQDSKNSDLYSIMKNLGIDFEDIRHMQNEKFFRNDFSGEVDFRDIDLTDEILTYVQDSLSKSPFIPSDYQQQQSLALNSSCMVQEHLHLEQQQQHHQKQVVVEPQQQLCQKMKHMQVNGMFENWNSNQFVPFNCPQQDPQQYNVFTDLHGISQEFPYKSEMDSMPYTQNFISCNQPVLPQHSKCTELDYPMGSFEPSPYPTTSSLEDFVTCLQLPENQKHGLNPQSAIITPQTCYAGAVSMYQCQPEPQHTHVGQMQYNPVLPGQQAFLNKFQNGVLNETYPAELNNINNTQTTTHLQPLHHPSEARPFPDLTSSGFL
Chain of Retinoic acid receptor alpha (Homo sapiens) (P10276 whole entry, looked up): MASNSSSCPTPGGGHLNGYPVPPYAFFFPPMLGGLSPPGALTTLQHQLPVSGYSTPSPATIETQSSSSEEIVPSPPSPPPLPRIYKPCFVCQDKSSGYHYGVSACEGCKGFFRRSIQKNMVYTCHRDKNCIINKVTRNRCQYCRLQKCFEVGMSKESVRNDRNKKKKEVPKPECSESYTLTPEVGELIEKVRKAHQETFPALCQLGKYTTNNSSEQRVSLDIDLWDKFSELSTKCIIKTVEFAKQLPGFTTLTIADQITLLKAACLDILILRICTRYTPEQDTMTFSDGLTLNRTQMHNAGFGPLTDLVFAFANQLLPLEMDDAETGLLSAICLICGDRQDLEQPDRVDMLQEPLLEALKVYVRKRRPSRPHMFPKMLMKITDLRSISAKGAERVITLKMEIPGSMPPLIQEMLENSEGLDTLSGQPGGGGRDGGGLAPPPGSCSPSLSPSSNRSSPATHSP

With `COC(=O)CC(=O)OC`, the result in assay [1], in [2], in assay [3], in [4], in assay [5] and in assay [6] was inactive. The outcome in assay [7], in assay [8], in [9] and in assay [10] was inactive.

On to `O=C(O)CC(O)C(=O)O` (stereo not given), for which the molecule was called inactive in [1], in assay [2], in [3], in [4], in [5] and in assay [6]. Also, the outcome in assay [7], in assay [8], in [9] and in [10] was inactive.

As for `CC(=O)c1ccc2c(c1)[C@H](NC(=O)c1ccc(F)cc1)[C@@H](O)C(C)(C)O2`, the outcome in [1], in assay [2], in assay [3], in assay [4], in [5] and in assay [6] was inactive. For the same molecule, the molecule was called inactive in assay [7], in assay [8], in assay [9] and in assay [10].

Turning to `Cc1ccc(O)cc1`, the molecule was classed as inactive in assay [1], in assay [2], in assay [3], in assay [4], in [5] and in [6]. The call in [7], in assay [8], in assay [9] and in assay [10] was inactive.

Take `CC1(C)C(=O)N(Br)C(=O)N1Br`: the molecule was classed as inactive in assay [1], in assay [2], in assay [3], in [4], in assay [6] and in assay [7]. The call in [8], in assay [9] and in assay [10] was inactive. Besides, the AC50 in assay [5] is 68.5 µM (active).

`Cc1ccc(S(=O)(=O)O)cc1C`: the outcome in assay [1], in assay [2], in assay [3], in assay [4], in assay [5] and in assay [6] was inactive. Moreover, the call in assay [7], in [8], in assay [9] and in [10] was inactive.

For the molecule `COCCOCCOCCOC`, the molecule was classed as inactive in assay [1], in assay [2], in [3], in assay [4], in assay [5] and in assay [6]. Besides, the molecule was called inactive in assay [7], in assay [8], in [9] and in assay [10].

Consider `CC[C@H]1CC[C@H](NCc2cc3c(cc2OC)[C@H]2C[C@H]2C(=O)N3C)[C@H](c2ccccc2)N1`, for which the AC50 was 58.6 µM (active) in assay [1], 15.9 µM (active) in assay [2] and 55.4 µM (active) in assay [7]. In addition, the molecule was called inactive in assay [3], in [4], in [5], in assay [6], in [8] and in assay [9]. In assay [10], the result was inactive.

As for `COc1ccc(-n2nc(C(F)F)cc2-c2ccc(S(C)=O)cc2)cc1` (stereo not given), the call in assay [1], in [4], in assay [5], in [6], in assay [7] and in assay [8] was inactive. The call in assay [9] and in assay [10] was inactive. The concentration at half-maximal activity (AC50) in assay [3] is 5.24 µM (active).

As to `O=C(CCCCCCCCc1cccnc1)N1CCC(C=C(c2ccccc2)c2ccccc2)CC1`, the AC50 in assay [1] was 14.5 µM (active); in assay [2], 9.03 µM (active); in assay [3] it was 14 µM (active); in [4], 14.4 µM (active); in [5], 0.874 µM (active); in assay [6], 9.05 µM (active). Besides, the AC50 in [7] is 56.3 µM (active); in assay [8], 3.07 µM (active); in assay [9], 1.66 µM (active). In addition, the outcome in assay [10] was inactive.

For the molecule `O=C1OC(=O)C2C3C=CC(C3)C12` (stereo not given), the molecule was classed as inactive in [1], in assay [2], in [3], in [4], in assay [5] and in assay [6]. Also, the molecule was classed as inactive in [7], in assay [8], in [9] and in assay [10].

Regarding `Oc1ccc2c(c1)-c1ccccc1C2`, the half-maximal activity concentration (AC50) in assay [1] was 44.4 µM (active); in assay [2], 74 µM (active); in assay [3], 4.28 µM (active); in assay [4], 1.79 µM (active); in assay [5] it was 2.53 µM (active); in assay [8], 84.4 µM (active). Besides, in [9], the AC50 is 27.5 µM (active). Moreover, the call in assay [6], in [7] and in [10] was inactive.

`Clc1nc(Cl)c(Cl)c(Cl)c1Cl`: the call in assay [1], in assay [3], in assay [4], in assay [5], in assay [6] and in assay [7] was inactive. Also, the outcome in [8], in [9] and in assay [10] was inactive.

As for `C=CC(=C)CCC=C(C)C`, the call in assay [1], in assay [2], in assay [3], in assay [4], in assay [6] and in assay [7] was inactive. Further, the call in assay [8], in assay [9] and in assay [10] was inactive. The AC50 in [5] was 67.1 µM (active).

Take `CCNc1ccccc1`: the outcome in assay [1], in [2], in [3], in assay [4], in assay [5] and in assay [6] was inactive. In addition, the molecule was called inactive in assay [7], in assay [8], in assay [9] and in assay [10].

In the case of `Nc1nc2ncc(CNc3ccc(C(=O)N[C@@H](CCC(=O)O)C(=O)O)cc3)nc2c(=O)[nH]1`, the outcome in assay [1], in assay [3], in [4], in assay [5], in [6] and in [7] was inactive. Besides, the result in assay [8], in assay [9] and in [10] was inactive.

On to `CCCCCCCCCCCCc1ccccc1`, for which the molecule was called inactive in assay [1], in assay [2], in assay [3], in assay [4], in [5] and in assay [6]. Moreover, the molecule was classed as inactive in assay [7], in [8], in assay [9] and in assay [10].

Turning to `CCCCC(CC)COC(=O)CCCCCCCCC(=O)OCC(CC)CCCC` (stereo not given), the AC50 in assay [1] was 25.2 µM (active). Moreover, the result in [2], in assay [3], in assay [4], in assay [5], in [6] and in assay [7] was inactive. Also, the molecule was classed as inactive in assay [8] and in [10].

On to `NC(=O)NO`, for which the call in [1], in [2], in assay [3], in assay [4], in assay [6] and in assay [7] was inactive. Also, the call in assay [8], in [9] and in assay [10] was inactive. Moreover, in assay [5], the concentration at half-maximal activity (AC50) is 100 µM (active).

On to `CN(C)c1ccc(N=NS(=O)(=O)O)cc1`, for which the molecule was classed as inactive in assay [1], in assay [2], in assay [3], in assay [4], in [7] and in [8]. Besides, the result in assay [9] and in assay [10] was inactive. The half-maximal activity concentration (AC50) in [5] was 7.46 µM (active); in [6] it was 43.8 µM (active).

Regarding `CNCc1ccc(NC(=O)c2c[nH]c3c2C(=O)CCC3)cc1`, the molecule was called inactive in [1], in assay [3], in [4], in [6], in assay [7] and in assay [8]. Further, the molecule was classed as inactive in [9] and in [10]. Moreover, the concentration at half-maximal activity (AC50) in assay [5] is 4.66 µM (active).
